According to PubChem BioAssay (NCI):
Several values for one entry are separate records, joined by “and”; a condition that tells them apart may be missing. Equal values may be shown once. About 83,000 compounds went through this panel and 20% of them were active in at least one assay; those are over-represented in the sample as a whole.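 Growth was measured after 48 h exposure to one concentration of compound in 96-well plates. Values under 10 count as active.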 Unmarked numbers belong to inactive results. Activity calls are given as the source filed them.

system: MDA-MB-435 melanoma; assay: NCI-60 one-dose screen, 48 h (100 = growth as untreated, 0 = no growth, -100 = all killed); conditions: 10 µM unless noted

Row | SMILES | growth
1 | CCC1(NC(=O)c2cc(F)c(F)c(F)c2F)C(=O)NC(=O)N(C(C)C)C1=O (stereo not given) | 59.8%
2 | O=C1NC(=O)C(=C/C=C/c2ccccc2)C(=O)N1 | 3.9% (active)
3 | C[C@]12CCC3[C@@H](C[C@@H]4SC(Nc5ccccc5)=N[C@@]45CC(=O)CC[C@]35C)[C@@H]1CCC2=O (stereo not given in full) | 1.11% (active)
4 | CCCCOCCOP(=O)(OCCOCCCC)OCCOCCCC | 101%
5 | Cc1cc[c-]cc1.Fc1c[c-]c(-c2ccccn2)c(F)c1.N#CCC[PH+](CCC#N)c1ccccc1.[Pt+2] | 30.9%
6 | CCN(CC)CCn1c(=O)n(C)c2ccccc21 | 105%
7 | COc1cc2c(cc1OC)[C@@H]1C(=O)c3ccc4c(c3O[C@@H]1CO2)C[C@H](C(C)C)O4 | 51.4%
8 | COC(=O)C12C3C4C1C1C2C3C41NC(=O)c1csc([C@@H](C[C@H](C(C)C)N(C)C(=O)[C@@H](NC(=O)[C@H]2CCCCN2C)C2CC2)OC(C)=O)n1 (stereo not given in full) | -29.7% (active)
9 | CC[C@H](CC[C@@H](C)[C@H]1CC[C@H]2[C@@H]3CC[C@H]4C[C@]5(CC[C@]4(C)[C@H]3CC[C@]12C)OO[C@](C)(C(F)(F)F)O5)C(C)C | 96.9%
10 | CC(C)CCC1C(=O)NC(=O)NC1=O | 99.7%
11 | CN1CCC2(CC1)C(C#N)C(=O)NC(=O)C2C#N (stereo not given) | 97.6%
12 | CC(=O)c1cccc(S(=O)(=O)F)c1 | 97.8%
13 | ClCc1ccc(Cl)c(Cl)c1 | 106%
14 | COc1cc2c(cc1OC)-c1c3c(cc4c1[C@@H](C2)N(C)CC4)OCO3 | 51.8%
15 | C=CC[PH+](c1ccccc1)c1ccccc1.C=CC[PH+](c1ccccc1)c1ccccc1.[Pt+2].[S-]c1ncccn1.[S-]c1ncccn1 | -48.1% (active)
16 | CC(=O)Nc1nc2c(s1)C1=CC[C@H]3[C@@H]4CC[C@H](OC(C)=O)[C@@]4(C)CC[C@@H]3[C@@]1(C)CC2 | 4.51% (active)
17 | C[C@]12CCC(=O)C[C@@H]1CC[C@@H]1[C@@H]2CC[C@]2(C)[C@@H](OC(=O)N(CCCl)N=O)CC[C@@H]12 | 25.9%
18 | C[N+]1(C)CCCC1c1cccnc1 (stereo not given) | 108%
19 | O=[N+]([O-])c1cc(Br)c(O)c(Br)c1 | 111%
20 | Nc1ccc(S(=O)(=O)F)cc1 | 102%
21 | Cc1cc(N(CCCl)CCCl)ccc1/C=N\NC(=O)c1cccnc1 | 91.3% and 88.1%
22 | CNC(=O)O/N=C(\SC)C(=O)N(C)C | 116%
23 | N#CC(C#N)=Cc1cccc(F)c1 | 107%
24 | CCC1(CCSC#N)C(=O)NC(=O)NC1=O | 106%

system: SW-620 colon; assay: as above; conditions: 10 µM unless noted

Row | SMILES | growth
25 | C[C@@]12CCCc3coc(c31)C(=O)c1cc3c(cc12)C(=O)C1=C(NCCS1(=O)=O)C3=O | -43.8% (active)
26 | C=CC[PH+](c1ccccc1)c1ccccc1.C=CC[PH+](c1ccccc1)c1ccccc1.[Pt+2].[S-]c1nc2ccccc2[nH]1.[S-]c1nc2ccccc2[nH]1 | 3.79% (active)
27 | Cc1cc[c-]cc1.Fc1c[c-]c(-c2ccccn2)c(F)c1.[Pt+2].c1ccc([PH+](c2ccccc2)c2ccccn2)cc1 | 45.6%
28 | C#Cc1cccc(Nc2nc(Cl)nc3cc(NC(=O)CF)ccc23)c1 | 35.4%
29 | CC[C@H](C)[C@H](NC(=O)c1ncccn1)C(=O)N(C)[C@H](C[C@@H](OC(C)=O)c1nc(C(=O)N[C@@H](Cc2ccccc2)C[C@H](C)C(=O)OC)cs1)C(C)C | 25.8%
30 | Cc1cc(Br)c([N+](=O)[O-])cc1[N+](=O)[O-] | 23%
31 | COc1cc(C=C2C(=O)NC(=O)NC2=O)ccc1O | 108%
32 | Oc1cc(N2CC2)c(O)cc1N1CC1 | 3.72% (active)
33 | C[C@]12CCc3sc(Nc4ccc(O)cc4)nc3C1=CC[C@@H]1[C@@H]2CC[C@]2(C)C(=O)CC[C@@H]12 | -32.2% (active)
34 | CN1CCc2cc3c(cc2C1O)OCO3 (stereo not given) | 96.1% and 100%
35 | N#CC(NC(=O)CCl)=C(Cl)Cl | -50.1% (active)
36 | CC[C@@H](C)C(=O)O[C@H]1[C@H](O)[C@H]2[C@@H](CN3C[C@@H](C)CC[C@H]3[C@@]2(C)O)[C@@H]2C[C@]34O[C@]5(O)[C@@H](OC(=O)[C@@](C)(O)CC)CC[C@@]3(C)[C@@H]5[C@@H](OC(C)=O)[C@@H](OC(C)=O)[C@H]4[C@@]21O | 95.2%
37 | CCC1(NC(=O)c2cc(F)c(F)c(F)c2F)C(=O)NC(=O)N(C(C)C)C1=O (stereo not given) | 62.7%
38 | O=C1NC(=O)C(=C/C=C/c2ccccc2)C(=O)N1 | -76.4% (active)
39 | C[C@]12CCC3[C@@H](C[C@@H]4SC(Nc5ccccc5)=N[C@@]45CC(=O)CC[C@]35C)[C@@H]1CCC2=O (stereo not given in full) | -17.9% (active)
40 | CCCCOCCOP(=O)(OCCOCCCC)OCCOCCCC | 93.3%
41 | Cc1cc[c-]cc1.Fc1c[c-]c(-c2ccccn2)c(F)c1.N#CCC[PH+](CCC#N)c1ccccc1.[Pt+2] | 6.78% (active)
42 | CCN(CC)CCn1c(=O)n(C)c2ccccc21 | 105%

Row | SMILES | growth
43 | COc1cc2c(cc1OC)[C@@H]1C(=O)c3ccc4c(c3O[C@@H]1CO2)C[C@H](C(C)C)O4 | 84.7%
44 | COC(=O)C12C3C4C1C1C2C3C41NC(=O)c1csc([C@@H](C[C@H](C(C)C)N(C)C(=O)[C@@H](NC(=O)[C@H]2CCCCN2C)C2CC2)OC(C)=O)n1 (stereo not given in full) | 26.1%
45 | CC[C@H](CC[C@@H](C)[C@H]1CC[C@H]2[C@@H]3CC[C@H]4C[C@]5(CC[C@]4(C)[C@H]3CC[C@]12C)OO[C@](C)(C(F)(F)F)O5)C(C)C | 92.4%
46 | CC(C)CCC1C(=O)NC(=O)NC1=O | 91.8%
47 | CN1CCC2(CC1)C(C#N)C(=O)NC(=O)C2C#N (stereo not given) | 108%
48 | CC(=O)c1cccc(S(=O)(=O)F)c1 | 105%
49 | ClCc1ccc(Cl)c(Cl)c1 | 97%
50 | COc1cc2c(cc1OC)-c1c3c(cc4c1[C@@H](C2)N(C)CC4)OCO3 | 35.1%
51 | C=CC[PH+](c1ccccc1)c1ccccc1.C=CC[PH+](c1ccccc1)c1ccccc1.[Pt+2].[S-]c1ncccn1.[S-]c1ncccn1 | -4.87% (active)
52 | CC(=O)Nc1nc2c(s1)C1=CC[C@H]3[C@@H]4CC[C@H](OC(C)=O)[C@@]4(C)CC[C@@H]3[C@@]1(C)CC2 | 43.3%
53 | C[C@]12CCC(=O)C[C@@H]1CC[C@@H]1[C@@H]2CC[C@]2(C)[C@@H](OC(=O)N(CCCl)N=O)CC[C@@H]12 | 31.7%
54 | C[N+]1(C)CCCC1c1cccnc1 (stereo not given) | 100%
55 | O=[N+]([O-])c1cc(Br)c(O)c(Br)c1 | 108%
56 | Nc1ccc(S(=O)(=O)F)cc1 | 105%
57 | Cc1cc(N(CCCl)CCCl)ccc1/C=N\NC(=O)c1cccnc1 | 91.4%
58 | CNC(=O)O/N=C(\SC)C(=O)N(C)C | 106%
59 | N#CC(C#N)=Cc1cccc(F)c1 | 109%
60 | CCC1(CCSC#N)C(=O)NC(=O)NC1=O | 106%
